Some test systems named below: HCT-15 colon; HT29 colon; SNB-75 CNS; SNB-19 CNS; U251 CNS; PC-3 prostate; SK-MEL-5 melanoma; UACC-62 melanoma; LOX IMVI melanoma; SK-MEL-28 melanoma; SK-MEL-2 melanoma; EKVX NSCLC; SN12C renal; UO-31 renal; TK-10 renal; ACHN renal; CAKI-1 renal; CCRF-CEM leukemia; MOLT-4 leukemia; A498 renal.
Common to all, as to experiment: NCI-60 one-dose screen, 48 h (100 = growth as untreated, 0 = no growth, -100 = all killed)
Common to all, as to conditions: 10 µM unless noted

This is part of a sample that, as a whole, favours compounds with a hit. Of some 83,000 tested, about 20% had one in any assay.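 Testing used 96-well plates and a 48-hour single-concentration exposure. Example: -40 means 40% of the starting cells died.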 A number with no mark means an inactive call. The source made the active and inactive calls. The calls were made as follows: active = growth percent below 10; inactive = the rest.

With `Brc1ccc(Nc2csc(-c3ccccn3)n2)cc1`, the growth is 67.4% with HCT-15 colon; 81.4% in the experiment with HT29 colon; 72.3% in the experiment on SNB-75 CNS; 96% in the experiment with SNB-19 CNS; 101% with U251 CNS; 85.3% in the experiment with PC-3 prostate. Moreover, the growth in the experiment on SK-MEL-5 melanoma was 95.4%; in the experiment with UACC-62 melanoma it was 67.1%; with LOX IMVI melanoma it was 72.1%; in the experiment with SK-MEL-28 melanoma, 109%; with SK-MEL-2 melanoma, 96.4%; in the experiment with EKVX NSCLC, 85.4%. Also, the growth was 91.6% in the experiment on SN12C renal; 52.2% in the experiment on UO-31 renal; 119% with TK-10 renal; 82.4% in the experiment with ACHN renal; 63.6% with CAKI-1 renal; 97.2% in the experiment with CCRF-CEM leukemia. In addition, in the experiment with MOLT-4 leukemia, the growth is 96.6%.
With `COc1cccc2c1c1nc3cc(C)c(C)cc3nc1n2CCN(C)C`, the growth with HCT-15 colon was 13.1%; in the experiment with HT29 colon, 11%; in the experiment with SNB-75 CNS it was 34%; in the experiment on SNB-19 CNS, 25.4%; in the experiment on U251 CNS, 25.9%; with PC-3 prostate, 18.3%. In addition, the growth in the experiment with SK-MEL-5 melanoma is 10.7%; in the experiment on UACC-62 melanoma it was 14.6%; with LOX IMVI melanoma it was 1.15% (active); in the experiment on SK-MEL-28 melanoma, 36%; with SK-MEL-2 melanoma it was 11%; in the experiment on EKVX NSCLC it was 25.7%. Besides, the growth with SN12C renal is 16.9%; with UO-31 renal, 6.86% (active); with TK-10 renal, 52.1%; in the experiment on ACHN renal it was -12.3% (active); in the experiment on CCRF-CEM leukemia, 27.6%; with MOLT-4 leukemia, 10.5%.
Regarding `C=C1C(=O)O[C@H]2[C@H]1CC/C(COC(=O)NCC(C)c1ccc(CC(C)C)cc1)=C\CC[C@@]1(C)O[C@@H]21` (stereo not given in full), the growth in the experiment with HCT-15 colon was -59.2% (active); with HT29 colon, -60.6% (active); with SNB-75 CNS, -5.57% (active); in the experiment with SNB-19 CNS, 36.9%; in the experiment on U251 CNS, -22.3% (active); with PC-3 prostate it was 0.0191% (active). Moreover, the growth with SK-MEL-5 melanoma was 17.1%; in the experiment with UACC-62 melanoma it was -37.7% (active); in the experiment on LOX IMVI melanoma it was -83.8% (active); with SK-MEL-28 melanoma, -66.7% (active); in the experiment on SK-MEL-2 melanoma, -45.2% (active); in the experiment on EKVX NSCLC it was -6.2% (active). Also, the growth is -57% (active) in the experiment on SN12C renal; -100% (active) in the experiment with UO-31 renal; -36.1% (active) in the experiment with TK-10 renal; -100% (active) in the experiment on ACHN renal; -24.2% (active) in the experiment with CCRF-CEM leukemia; -8.4% (active) in the experiment on MOLT-4 leukemia.
Turning to `COc1cc2c(=O)n(CCN(C)C)c3c4cc5c(cc4ccc3c2cc1OC)OCO5`, the growth was -13.3% (active) in the experiment on HCT-15 colon; 0.585% (active) in the experiment on HT29 colon; 17.8% with SNB-75 CNS; 6.11% (active) in the experiment with SNB-19 CNS; -4.24% (active) with U251 CNS; 7.26% (active) with PC-3 prostate. Besides, the growth in the experiment on SK-MEL-5 melanoma is -68.7% (active); in the experiment on UACC-62 melanoma, -85.6% (active); with LOX IMVI melanoma, -58.3% (active); in the experiment on SK-MEL-28 melanoma, -33.9% (active); in the experiment with SK-MEL-2 melanoma, -65.1% (active); in the experiment on EKVX NSCLC, -1.09% (active). Besides, the growth in the experiment with SN12C renal was -4.74% (active); with UO-31 renal, -77.6% (active); with TK-10 renal it was -76.2% (active); with ACHN renal, -92.6% (active); in the experiment on CAKI-1 renal it was -89.5% (active); in the experiment on CCRF-CEM leukemia, 2.56% (active). Further, the growth with MOLT-4 leukemia was 3.91% (active).
On to `Cn1cc(-c2csc(-c3c[nH]c4ccccc34)n2)c2ccnc(Cl)c21`, for which the growth was -8.86% (active) in the experiment on HCT-15 colon; 27.9% in the experiment on HT29 colon; 77.7% in the experiment with SNB-75 CNS; 94% in the experiment with SNB-19 CNS; 48.6% in the experiment with U251 CNS; 56% in the experiment with PC-3 prostate. Besides, the growth was 50% in the experiment on SK-MEL-5 melanoma; 84.9% in the experiment on UACC-62 melanoma; 82.6% with LOX IMVI melanoma; 85.1% with SK-MEL-28 melanoma; 94.4% with SK-MEL-2 melanoma; 79.6% in the experiment on EKVX NSCLC. Besides, the growth with SN12C renal was 76.5%; in the experiment on UO-31 renal it was 49.3%; in the experiment with TK-10 renal, 77.4%; in the experiment on ACHN renal, 54.2%; in the experiment on A498 renal, 53.8%; in the experiment with CCRF-CEM leukemia, 57.4%.
Consider `CN(C)CCC(=O)c1ccc([N+](=O)[O-])cc1`, for which the growth in the experiment with HCT-15 colon is 103%; in the experiment on HT29 colon, 96.7%; in the experiment on SNB-75 CNS, 90.9%; with SNB-19 CNS, 107%; in the experiment with U251 CNS, 105%; with PC-3 prostate it was 93.6%. Further, the growth in the experiment with SK-MEL-5 melanoma was 99%; with UACC-62 melanoma, 98.6%; in the experiment with LOX IMVI melanoma, 111%; in the experiment on SK-MEL-28 melanoma it was 104%; in the experiment with SK-MEL-2 melanoma it was 109%; in the experiment on EKVX NSCLC, 106%. For the same compound, the growth in the experiment with SN12C renal is 99.1%; with UO-31 renal it was 85.9%; in the experiment with TK-10 renal, 98.2%; with ACHN renal it was 110%; in the experiment with A498 renal, 88.4%; in the experiment on CCRF-CEM leukemia, 97.2%. For the same compound, the growth in the experiment with MOLT-4 leukemia was 112%.
For `Nc1c(C(=O)Nc2cccc3cnccc23)sc2nc3c(cc12)C(=O)CCC3`, the growth in the experiment with HCT-15 colon is 70.9%; with HT29 colon, 79.9%; in the experiment with SNB-75 CNS, 88.5%; with SNB-19 CNS it was 66.6%; with U251 CNS, 95.7%; with PC-3 prostate, 75.9%. Also, the growth was 47.6% with SK-MEL-5 melanoma; 43.1% with UACC-62 melanoma; 91.6% in the experiment on LOX IMVI melanoma; 85.1% in the experiment with SK-MEL-28 melanoma; 77.2% in the experiment with SK-MEL-2 melanoma; 91.6% in the experiment on EKVX NSCLC. For the same compound, the growth in the experiment with SN12C renal is 89.2%; in the experiment on UO-31 renal, 81.8%; in the experiment with TK-10 renal, 104%; in the experiment on ACHN renal, 101%; with CAKI-1 renal, 77.8%; in the experiment with CCRF-CEM leukemia, 64.6%. Also, in the experiment with MOLT-4 leukemia, the growth is 102%.

The values above are taken from PubChem BioAssay (NCI).
